# Assay results: PubChem BioAssay (NCI)
# Compounds without any hit were thinned out: in the full panel of roughly 83,000, 20% have a hit.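 In brief: 96-well plates, 48 h treatment, single concentration, percent growth endpoint.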 A number with no mark means an inactive call. Activity calls are given as the source filed them. Rule for the calls: active = growth percent below 10; inactive = the rest.
# Key:
# Assay in all cases: NCI-60 one-dose screen, 48 h (100 = growth as untreated, 0 = no growth, -100 = all killed)
# Details in all cases: 10 µM unless noted
# [1] = test system: BT-549 breast
# [2] = test system: MDA-MB-435 melanoma
# [3] = test system: SW-620 colon
# [4] = test system: MCF7 breast
# [5] = test system: HCT-116 colon
# [6] = test system: HCC-2998 colon
# [7] = test system: KM12 colon
Compound,growth [1],growth [2],growth [3],growth [4],growth [5],growth [6],growth [7]
Nc1ncc(-c2cnn(C3CCNCC3)c2)cc1-c1nc2cc(Cl)ccc2o1,61.3%,-100% (active),-100% (active),-93.3% (active),-100% (active),-100% (active),-100% (active)
Nc1ccc(S(=O)(=O)Nc2ncccn2)cc1,119%,108%,105%,101%,113%,104%,108%
COc1ccc2c(c1)C(=O)c1c-2c(OCCN(C)C)nc2cc(OC)ccc12,56.6%,18.5%,-45.8% (active),-50% (active),-76% (active),-88.8% (active),-37.4% (active)
C/C(=C\CCc1ccsc1)CC/C=C(\C)CCCN1CCN(CCO)CC1,30.1%,41%,-11.4% (active),26.3%,26%,19.8%,27.1%
O=C1/C(=N/O)CCc2ccccc21,102%,95.6%,95%,96.3%,83.6%,103%,89.3%
Cc1ccc([N+](=O)[O-])cc1NC(=O)Nc1cccc(F)c1,92.7%,76.7%,99.7%,69.8%,44%,91.8%,80.9%
CCOc1cccc(C2CC(=O)Nc3cc4c(cc32)OCO4)c1 (stereo not drawn),82.4%,29.2%,84.2%,82.8%,80.7%,86.4%,72.3%
Cc1ccc(NC(=O)COC(=O)c2ccc(S(=O)(=O)N3CCCCCC3)cc2)cc1,141%,107%,107%,102%,103%,91.5%,97.7%
CCN1C(=O)c2ccc3c4c(ccc(c24)C1=O)C(=O)N(CCCNCc1ccccc1OC)C3=O,-75.9% (active),-80.3% (active),-57.4% (active),-25.5% (active),-79% (active),-82.6% (active),-35.1% (active)
CCCCCCCC/C=C\CCCCCCCCOc1ccccc1CC(=O)NCC[N+]1(C)CCCC1,94.5%,71.2%,78.9%,82.6%,74.7%,74.8%,51.8%
O=C1NC(=O)/C(=C\c2ccccc2)C2=C1CCCC2,35%,-76.3% (active),-50.2% (active),-49% (active),18.8%,123%,18%
COc1ccc2nc(-c3ccc(-n4cncc4-c4ccc(OC)c(N)c4)cc3)sc2c1,102%,105%,97.4%,82.1%,98.4%,111%,105%
O=c1ccn(C2CCCO2)c(=O)[nH]1 (stereo not drawn),118%,103%,102%,99.4%,97.2%,104%,108%
CC(CCC(=O)O)(NC(=O)c1ccc([N+](=O)[O-])cc1)C(=O)O (stereo not drawn),114%,105%,103%,107%,98.9%,90.4%,99.3%
Oc1ccccc1/C=N\Nc1ccccc1,65.1%,28.6%,34.5%,61.1%,68.6%,79.6%,19.8%
COc1cccc(-c2nnc(N)o2)c1,87.4%,105%,103%,101%,100%,83.3%,106%
COC1=CC(c2ccc[nH]2)=N/C1=C\c1[nH]c(C)c(C(=O)CCC(=O)Oc2ccc3c(c2)CCC2C3CC[C@]3(C)C(=O)CC[C@@H]23)c1C (stereo partly drawn),70.2%,93.7%,27.9%,50.2%,20.3%,79.8%,53.6%
CSc1ccc2c(c1)N(CCC1CCCCN1C)c1ccccc1S2 (stereo not drawn),67.9%,42.6%,75.6%,5.18% (active),42.3%,34.4%,45%
COc1ccc(-c2noc(N)c2-c2cc(OC)c3c(c2)OCO3)cc1,48%,-59.3% (active),17.5%,19.1%,20%,46%,23.9%
